This is an account of results in ChEMBL document CHEMBL3988442, “University of Dundee, Small-Polar-MMV Screening Library” (2021).

The structures appear in SMILES notation. In all, about 69,000 compounds went through this assay and about 420 (0.61%) showed an effect of 50% or more. This is one part of a sample in which strong results are shown more often than they occur.

In this test the target is T1, Histidine--tRNA ligase (Leishmania infantum) (UniProt A4I591).
T1 sequence (whole entry): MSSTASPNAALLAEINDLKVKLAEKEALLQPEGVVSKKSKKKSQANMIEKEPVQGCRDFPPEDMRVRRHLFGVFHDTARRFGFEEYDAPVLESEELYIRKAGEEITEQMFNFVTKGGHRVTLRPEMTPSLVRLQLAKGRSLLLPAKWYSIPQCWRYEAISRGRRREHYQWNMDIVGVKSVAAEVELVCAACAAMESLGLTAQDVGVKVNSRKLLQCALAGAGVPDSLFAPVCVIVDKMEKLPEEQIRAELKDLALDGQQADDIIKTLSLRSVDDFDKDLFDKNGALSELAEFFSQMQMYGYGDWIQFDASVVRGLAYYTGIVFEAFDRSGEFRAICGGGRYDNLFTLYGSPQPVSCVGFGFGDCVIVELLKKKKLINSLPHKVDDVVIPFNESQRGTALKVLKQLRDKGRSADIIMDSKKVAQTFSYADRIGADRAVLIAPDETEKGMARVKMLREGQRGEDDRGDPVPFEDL
Nature of the test: Leishmania infantum Histidine tRNA synthetase (LdHisRS). In kind it is functional. Also on record: scale not given: in the data most compounds retested in dose-response had high values. The following applies: 30 µM.
`O=C1[C@@H]2C[C@H](O)CCN2C(=O)CN1CCSc1ccccn1`: the Percent Effect is 17.6%.

For `CN(C)CCO[C@H]1CN(Cc2ccc3c(c2)OCO3)[C@@H]2COC[C@H]12`, the Percent Effect was 17.1%.

On to `CC(C)n1nc2c(cc1=O)CN(c1ncnc3sccc13)CC2`, for which the Percent Effect turned out to be 38.7%.

Regarding `COCC(=O)N1CC[C@]2(O)CCN(Cc3cccnc3OC)C[C@@H]2C1`, the Percent Effect was found to be 17.1%.

Consider `O=C(c1ccccn1)N1C[C@H]2CCC[C@@]2(COCC2CCOCC2)C1`, for which the Percent Effect was found to be 10.1%.

Take `Cc1nn(C)c(=O)c2nn(-c3ccc(Cl)cc3)c(C)c12`: the Percent Effect stood at 5.5%.

For `O=C(Nc1cccn(Cc2ccccc2)c1=O)c1ccncc1F`, the Percent Effect amounted to 68.6%.

`O=C([C@@H]1CC[C@@H]2[C@@H](CCN2Cc2cccs2)O1)N1CCCCO1`: the Percent Effect amounted to 17.1%.

In the case of `COc1cccc(C2CC(=O)Nc3nc(N4CCCCC4)sc32)c1OC` (configuration not stated), the Percent Effect turned out to be 120%.

For `COc1ncc(C)cc1NC(=O)COCC(F)(F)F`, the Percent Effect is 77.8%.

As to `CCCN1C[C@H]2CC[C@@H]1CN(Cc1ccc(-n3cccn3)cc1)C2`, the Percent Effect came to 50.8%.

Take `Cn1cc(CNc2cnn(CC3CCCO3)c2)c(-c2ccncc2)n1` (configuration not stated): the Percent Effect was 30.7%.

Turning to `Cc1oncc1C(=O)N1CC[C@H]2[C@@H]1CCC(=O)N2CC1CC1`, the Percent Effect was 0%.

As to `O=C(CCO)N1CCC2(CCc3ccc(-c4ccoc4)cc32)CC1`, the Percent Effect is 22.4%.

Take `CCS(=O)(=O)Nc1ccc2c(c1)C1(CCOCC1)CN2C`: the Percent Effect came to 51.5%.

In the case of `Cc1ccoc1C(=O)N1C[C@H](OCC2CC2)[C@H]2OCCC[C@H]21`, the Percent Effect amounted to 2.65%.

On to `CNc1nc(C(=O)N2C[C@H]3CC[C@@H]2CN(C2CCOCC2)C3)cs1`, for which the Percent Effect was 4.17%.

With `O=c1[nH]nc(CNCc2ccc(OC34CCCN(CC3)C4)cc2)[nH]1` (configuration not stated), the Percent Effect is 17.6%.

Consider `CCCc1nc(CN2CCOC(CNc3cccnn3)C2)cs1` (configuration not stated), for which the Percent Effect came out at 69%.

Turning to `COc1ccc(C(C)C)cc1C1CC(=O)NCc2nc(N(C)C)sc21` (configuration not stated), the Percent Effect amounted to 31.2%.

Consider `Cc1ccc(N(C)C2CCN(C(=O)CCc3ccco3)CC2)nn1`, for which the Percent Effect turned out to be 58.5%.

`CC(=O)N1[C@H](CN(C)C)C[C@@H]2CN(c3ncc(F)cn3)CC[C@@H]21`: the Percent Effect stood at 14.5%.

For the compound `CC(C)C(=O)N1CC[C@H]2N(C)CC[C@@]2(C(=O)Nc2cccnc2)CC1`, the Percent Effect amounted to 8.11%.

In the case of `COc1ccsc1C(=O)Nc1cc(Cl)c(=O)n(C)c1`, the Percent Effect worked out at 103%.

For the compound `O=S(=O)(C1CC1)N1CCO[C@H]2[C@H](OCCN3CCCC3)CC[C@@H]21`, the Percent Effect was found to be 15.1%.

On to `CNc1cc(-c2ccc(COCCN)cc2)c2cc[nH]c2n1`, for which the Percent Effect worked out at 20.5%.

As for `Cc1ocnc1C(=O)N1CCN(C(=O)CC(C)C)[C@@H]2CS(=O)(=O)C[C@@H]21`, the Percent Effect was found to be 6.67%.

Consider `Nc1nc(CC(=O)N2CCCC(CCc3cccc(F)c3)C2)cc(=O)[nH]1` (configuration not stated), for which the Percent Effect worked out at 78.3%.

Take `CNC(=O)[C@@H]1COC[C@H]2CN(C(=O)c3ccc(OC)cc3)C[C@H]21`: the Percent Effect is 8.77%.

In the case of `C1CC(CN2C[C@H]3CC[C@@H]2CN(Cc2noc(C4CCCC4)n2)C3)C1`, the Percent Effect is 8.51%.

For the compound `CC(=O)N1CC[C@H]2OCC[C@@H](C(=O)Nc3cccnc3C)[C@@H]2C1`, the Percent Effect stood at 17.3%.

As to `Cc1cc(C)cc(N2CCN(Cc3cccc(CCN)c3)CC2=O)c1`, the Percent Effect came to 8.2%.

Regarding `CCn1nc2c(cc1=O)CN(Cc1nc(-c3cccnc3)no1)CC2`, the Percent Effect was 14.7%.

Regarding `COc1cccc(C(=O)NC(c2ccccn2)[C@H]2CC[C@H](CN)CC2)c1` (some centres not stated), the Percent Effect amounted to 39.1%.

For `CCS(=O)(=O)c1cccc(C(=O)Nc2cccc3c2C(=O)N(C)C3=O)c1`, the Percent Effect turned out to be 21.5%.

For `CN1C[C@@H](F)[C@@H](OCc2nc3ccc(C#N)cc3[nH]2)C1`, the Percent Effect stood at 25%.

For the compound `Cc1c(-c2cnn(C)c2)nc(N)c(C#N)c1-c1ccc(CO)o1`, the Percent Effect is 19.7%.

In the case of `CC(C)n1nc2c(cc1=O)CN(c1ncnc3ccccc13)CC2`, the Percent Effect came to 18.9%.

With `CN(C)S(=O)(=O)N1CC[C@]2(O)CCN(c3cc(C#N)ccn3)C[C@@H]2C1`, the Percent Effect came to 15.7%.

Regarding `CC(C)c1nc(CN2CCC(CO)CC2)cs1`, the Percent Effect amounted to 13.2%.

`Cc1cc(O)ccc1-c1cc(-c2cnn(C)c2C2CC2)c(C#N)c(N)n1`: the Percent Effect worked out at 29.1%.

Turning to `N#CCCSc1sc2c(O)cc(O)nc2c1C#N`, the Percent Effect worked out at 74.2%.

In the case of `COc1ccccc1OCCNC(=O)CN1CCc2cncnc2C1`, the Percent Effect is 20.2%.

Consider `Cn1nc2c(cc1=O)CN(Cc1nc(C3CC3)no1)CC2`, for which the Percent Effect worked out at 102%.

For `O=c1[nH]c2cc3c(cc2cc1CN1CCCC1c1ccccn1)CCC3` (configuration not stated), the Percent Effect was 43.4%.

On to `COc1ccc(Oc2cc(CN)ccn2)cc1`, for which the Percent Effect is 32.5%.

As for `Cc1csc(C2(NCc3csc(C4CC4)n3)CCCC2)n1`, the Percent Effect was 8.6%.

On to `COCc1nc2c(o1)CN(C(=O)NCc1ccccc1)C2`, for which the Percent Effect is 16%.

As to `O=C([C@@H]1C[C@@H]2CCN(C3CCOCC3)C[C@@H]2O1)N1CCOCC1`, the Percent Effect worked out at 8.33%.

Turning to `Cc1ncc(CN2Cc3ccccc3O[C@]3(CC[C@H](CO)CC3)C2)cn1`, the Percent Effect amounted to 11.1%.

For `O=C1NCC(C(=O)Nc2ccc(=O)n(Cc3ccccc3Cl)c2)N1` (configuration not stated), the Percent Effect came out at 92.8%.

With `Cc1ccc(N2CCc3sc(C(=O)N4CCOCC4)cc32)nn1`, the Percent Effect was 50%.

For `Cc1occc1C(=O)N1C[C@@H]2[C@@H](C1)OCC(=O)N2Cc1cccnc1`, the Percent Effect came out at 11.5%.

As for `COc1ccc(CN2C[C@@H]3COC[C@]3(CN(C)C)C2)cc1`, the Percent Effect is 17.6%.

With `Cc1ccc(C)c(OC(C)C(=O)Nc2cccnc2)c1` (configuration not stated), the Percent Effect is 0%.

Regarding `CN1CC(NC(=O)CCOc2cccc(Cl)c2)CC1=O` (configuration not stated), the Percent Effect was determined as 4.22%.

Consider `O=C1CCC(C(=O)Nc2ccc(=O)n(Cc3ccc(Cl)c(Cl)c3)c2)N1` (configuration not stated), for which the Percent Effect amounted to 95.2%.

In the case of `CC(C)NC(=O)c1nc2c(s1)CCCN2Cc1ccccc1`, the Percent Effect is 38.5%.

Turning to `O=C(c1ccccc1)N1C[C@@H]2CCCO[C@@H]2[C@H](N2CCCC2)C1`, the Percent Effect was 22.8%.

Consider `O=C(NC[C@]12COC[C@H]1CN(Cc1nccs1)C2)c1ccsc1`, for which the Percent Effect was found to be 0%.

Turning to `Cc1noc(C[C@@H]2COC[C@H]3CN(S(=O)(=O)C4CC4)C[C@@H]23)n1`, the Percent Effect worked out at 12.8%.

`COc1cc(CN2C[C@@H]3CNC(=O)[C@H](C)[C@@H]3C2)cc(OC)c1`: the Percent Effect was found to be 21.1%.

For the compound `Cc1noc([C@@]23CCO[C@@H]2CCN(C(=O)CCC(C)C)C3)n1`, the Percent Effect turned out to be 5.56%.

As for `c1ccc(OC2COC3(CCN(Cc4ccccn4)CC3)C2)cc1` (configuration not stated), the Percent Effect was determined as 15%.

For `COCCNC(=O)[C@H]1CN(c2nnc(C)s2)C[C@H]2OCC[C@@H]12`, the Percent Effect is 5.11%.

On to `CCN1C(=O)C(C#N)=C(C)/C(=C/C2=Cc3ccccc3OC2)C1=O`, for which the Percent Effect is 86.8%.

As for `COc1ccc(-c2nc(CCNc3nnc(C)c(C)c3C#N)co2)cc1`, the Percent Effect is 57.1%.

With `Cc1c(-c2cc(C(F)(F)F)nc(N3CCC(N)CC3)n2)cnn1C`, the Percent Effect came out at 19.4%.

On to `O=C(CC1CC1)N1C[C@@H]2CN(c3ccccc3)C(=O)[C@@H]2C1`, for which the Percent Effect worked out at 21.1%.

For `CCN1C(=O)CC[C@@H]2N(C(=O)CCn3nccc3C)CCCC[C@@]21C`, the Percent Effect stood at 15.7%.

Take `COCC1c2c(cnn2C)CCN1C(=O)c1cscn1` (configuration not stated): the Percent Effect worked out at 11.7%.

Turning to `CCn1cc(C(=O)Nc2cc(C(=O)OC)ccc2C(=O)OC)cn1`, the Percent Effect was determined as 10.3%.
